Active and inactive are the calls of the source. Rule for the calls: active = hit-call score of the fitted dose curve at least 0.9, where 1 is the maximum; inactive = score below 0.9.

The assay is described as follows: APR_HepG2_p53Act_72hr: Apredica 72-hour HepG2 Assay for p53 Activation (AID 2282923).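 Note: average cellular p53 protein immunofluorescence intensity in HepG2 cells.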 To be noted: high-content imaging, actives raise or lower the signal. The method, then:
APR_HepG2_72hr is a cell-based, multiplexed-readout assay that uses HepG2, a human liver cell line, with measurements taken at 72 hours after chemical dosing in a 384-well plate.APR_HepG2_p53Act_72hr is one of 10 assay component(s) measured or calculated from the APR_HepG2_72hr assay. It is designed to make measurements of dna content, a form of viability reporter, as detected with fluorescence intensity signals by HCS Fluorescent Imaging technology.Data from the assay component APR_HepG2_p53Act_72hr was analyzed into 1 assay endpoint. This assay endpoint, APR_HepG2_p53Act_72hr, was analyzed with bidirectional fitting relative to DMSO as the negative control and baseline of activity. Using a type of viability reporter, measures of protein for gain or loss-of-signal activity can be used to understand the signaling at the pathway-level as they relate to the gene TP53. Furthermore, this assay endpoint can be referred to as a primary readout, because this assay has produced multiple assay endpoints where this one serves a signaling function. To generalize the intended target to other relatable targets, this assay endpoint is annotated to the dna binding intended target family, where the subfamily is tumor suppressor.
Cells were treated with dimethyl sulfoxide (DMSO) as a solvent control at a final concentration of 0.5% v/v or with compounds in DMSO with a resulting final DMSO concentration of 0.5% v/v. Compound treatment was done at concentrations of 0.39, 0.78, 1.56, 3.12, 6.24, 12.5, 25, 50, 100, and 200 uM in duplicate on each plate. Cells were treated with compounds for 1, 24, or 72 hr. Carbonyl […] m-chloro-phenylhydrazone (CCCP) and taxol were used as positive controls for mitochondrial function and cytoskeletal stability, respectively; DMSO served as the negative control for this experiment. Cells were fixed by the direct addition of 50 uL formaldehyde in Hank's Balanced Salt Solution (HBSS) to a final concentration of 3.7%. After incubation in the fixation medium for 30 min at room temperature (293-298 K), cells were rinsed twice with HBSS and treated with cell permeabilization buffer (16 uL of 0.5% Triton X-100) for 10 min at room temperature (293-298 K) before labeling. For mitochondrial membrane potential and mitochondrial measurements, pre-fixed cells were incubated with 50 uL of MitoTracker Red CMXRos (Invitrogen) at a concentration of 250 nM for 30 min before fixation. In the remaining cases, post-fixed cells were labeled by incubation with a multiplexed mixture of primary antibodies in HBSS for 60 min at room temperature (293-298 K) to detect immunoreactivity of c-Jun (1:500), phospho-histone H3 (1:100), phospho-histone H2A.x (1:200), p53 (1:400), alpha-tubulin (1:200) and Hoechst 33342 (2 ug/mL). Cells were labeled for multiplexed imaging on two separate plates: a) Hoechst 33342, MitoTracker Red, phospho-histone H3, and alpha-tubulin, and b) Hoechst 33342, phospho-histone H2A.x, and c-Jun. A final rinse with HBSS (50 uL) was performed before analysis. The primary and secondary antibodies for the proteins were phospho-histone H3 (rabbit anti-phospho-histone H3 and FITC-donkey anti-rabbit IgG), phospho-histone H2A.x (mouse anti-phospho-histone H2A.x and FITC-donkey anti-mouse IgG), c-Jun (rabbit anti-phospho-c-Jun and Cy3-donkey anti-rabbit IgG), p53 (sheep anti-p53 and Cy5-donkey anti-sheep IgG), alpha-tubulin (mouse anti-alpha-tubulin and Cy5-donkey anti-mouse IgG). These antibodies are available as the CellCiphr HepG2 assay kit (Millipore).Digital images of each well were captured using a Cellomics ArrayScan VTI (Thermo Scientific Cellomics) (0.8 NA objective, 0.63x optical coupler, and XF-93 filter set) at 20x magnification. The images were acquired using the autofocus feature of the ArrayScan instrument, which entails the following steps. First, the camera focuses on channel 1 (Hoechst 33342), where nuclei are identified. Second, a Z offset of 1 um is used for capturing mitochondria (MitoTracker Red). […]
On to `COc1cc(OC)nc(NC(=O)NS(=O)(=O)c2ncccc2OCC(F)(F)F)n1`, for which the molecule was classed as inactive.

Turning to `CO/N=C(/C1=NOCCO1)c1ccccc1Oc1ncnc(Oc2ccccc2Cl)c1F`, the result was inactive.

For the molecule `CCOc1nc(C(Cl)(Cl)Cl)ns1`, the outcome was inactive.

For `CC(C)NC(=O)N1CC(=O)N(c2cc(Cl)cc(Cl)c2)C1=O`, the molecule was classed as inactive.

Take `COC(=O)NS(=O)(=O)c1ccc(N)cc1`: the call was inactive.

In the case of `COP(=O)(OC)O/C(C)=C/C(=O)N(C)C`, the result was inactive.

For the molecule `CC(C)Oc1cccc(NC(=O)c2ccccc2C(F)(F)F)c1`, the molecule was called inactive.

`CCOc1nc(F)cc2nc(S(=O)(=O)Nc3c(Cl)cccc3Cl)nn12`: the result was inactive.

`COCC(=O)N(c1c(C)cccc1C)C(C)C(=O)OC` (stereo not given): the outcome was inactive.

On to `CC1(C)CCC(=Cc2ccc(Cl)cc2)C1(O)Cn1cncn1` (stereo not given), for which the molecule was classed as inactive.

With `CNC(=O)Oc1cccc2ccccc12`, the result was inactive.

Turning to `CCCN(CC)CC1COC2(CCC(C(C)(C)C)CC2)O1` (stereo not given), the molecule was classed as inactive.

Turning to `CC(C)(C)C(=O)C(Oc1ccc(Cl)cc1)n1cncn1` (stereo not given), the molecule was called inactive.

With `CCCCC(C#N)(Cn1cncn1)c1ccc(Cl)cc1` (stereo not given), the outcome was inactive.

As for `CCNP(=S)(OC)O/C(C)=C/C(=O)OC(C)C` (stereo not given), the molecule was classed as inactive.

With `Nc1c(Cl)c(F)nc(OCC(=O)O)c1Cl`, the molecule was classed as inactive.

Regarding `O=P(O)(O)CCCl`, the molecule was called inactive.

In the case of `CC1(C)C(C=C(Cl)Cl)C1C(=O)OC(C#N)c1cccc(Oc2ccccc2)c1` (stereo not given), the result was inactive.

Consider `COCC(C)N(C(=O)CCl)c1c(C)csc1C` (stereo not given), for which the call was inactive.

`Cc1ccc(N=CN(C)C=Nc2ccc(C)cc2C)c(C)c1`: the result was inactive.

As for `Cn1c(-c2ccccc2)cc(-c2ccccc2)[n+]1C`, the outcome was inactive.

On to `O=C1C2CC=CCC2C(=O)N1SC(Cl)(Cl)Cl` (stereo not given), for which the molecule was called inactive.

As for `CN/C(=N\[N+](=O)[O-])NCc1cnc(Cl)s1`, the molecule was called inactive.

On to `Nc1c(Cl)c(Cl)nc(C(=O)O)c1Cl`, for which the call was inactive.

Regarding `OC(c1ccc(Cl)cc1)(c1ccc(Cl)cc1)C(Cl)(Cl)Cl`, the call was inactive.

With `Nc1cnn(-c2ccccc2)c(=O)c1Cl`, the call was inactive.

With `CC(C)N1C(=O)N(c2ccccc2)CSC1=NC(C)(C)C`, the result was inactive.

`CSC(=O)c1c(C(F)F)nc(C(F)(F)F)c(C(=O)SC)c1CC(C)C`: the molecule was called inactive.

As for `COP(=S)(OC)SCn1nnc2ccccc2c1=O`, the call was inactive.

On to `CC1(C)CON(Cc2ccccc2Cl)C1=O`, for which the molecule was called inactive.

Turning to `CCCC(=NOCC)C1=C(O)CC(CC(C)SCC)CC1=O` (stereo not given), the result was inactive.

With `Cc1c(COC(=O)[C@@H]2[C@H](/C=C(\Cl)C(F)(F)F)C2(C)C)cccc1-c1ccccc1`, the molecule was called inactive.

Consider `COC(=O)c1c(C(F)F)nc(C(F)(F)F)c(C2=NCCS2)c1CC(C)C`, for which the outcome was inactive.

Consider `CCOC(=O)C(C)OC(=O)c1cc(Oc2ccc(C(F)(F)F)cc2Cl)ccc1[N+](=O)[O-]` (stereo not given), for which the call was inactive.

As for `CCCCOCN(C(=O)CCl)c1c(CC)cccc1CC`, the result was inactive.

Take `Clc1nc(Cl)nc(Nc2ccccc2Cl)n1`: the result was inactive.

On to `CC(C)C1(C)N=C(c2ncccc2C(=O)O)NC1=O` (stereo not given), for which the call was inactive.

As to `COP(=S)(OC)Oc1ccc([N+](=O)[O-])c(C)c1`, the outcome was inactive.

`C=C(C)CN(CC)c1c([N+](=O)[O-])cc(C(F)(F)F)cc1[N+](=O)[O-]`: the molecule was classed as inactive.

As to `CC(C)Nc1nc(Cl)nc(NC(C)C)n1`, the molecule was called inactive.

The values above are taken from PubChem BioAssay (EPA / NIEHS).
